D2 antagonist – antagonizes the human D2 dopamine receptor; P14416; HEK293 TREx D2 cells, calcium flux, dopamine EC80; inhibition, % at 10 µM; hit rate 2% among 340,000; AID 485344; in the data active means inhibition above about 30%; inactive means below that, where a call was filed; further: 0% is about no effect
Target sequence (P14416 whole entry, looked up): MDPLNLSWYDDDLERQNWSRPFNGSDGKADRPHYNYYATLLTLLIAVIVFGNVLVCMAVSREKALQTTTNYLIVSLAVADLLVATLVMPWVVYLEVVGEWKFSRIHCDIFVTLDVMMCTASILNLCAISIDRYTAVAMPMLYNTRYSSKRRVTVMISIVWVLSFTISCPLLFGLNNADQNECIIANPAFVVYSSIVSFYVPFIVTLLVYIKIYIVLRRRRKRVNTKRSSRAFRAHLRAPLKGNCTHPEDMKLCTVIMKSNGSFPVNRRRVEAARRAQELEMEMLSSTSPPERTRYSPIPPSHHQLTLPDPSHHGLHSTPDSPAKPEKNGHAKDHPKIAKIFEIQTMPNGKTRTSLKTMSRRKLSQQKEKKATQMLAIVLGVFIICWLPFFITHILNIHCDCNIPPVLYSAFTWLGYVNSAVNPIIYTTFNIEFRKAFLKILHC
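Compounds are added to dye-loaded, induced HEK293 T-REx cells coupled to calcium release via D2; after a 3 min kinetic read an EC80 dopamine stimulus is given and fluorescence is recorded for 3 more min.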
D2 PAM-1 – positively modulates the human D2 dopamine receptor allosterically. HEK293 T-REx D2, calcium flux, EC20 dopamine potentiation. potentiation, % at 10 µM. hit rate 0.34% among 340,000;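 active means potentiation over 3 SD above the plate norm, cut at about 30% in these data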; further: 0% is about no effect
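Tetracycline-induced Hek293 Trex D2 cells, force-coupled to calcium, loaded with no-wash calcium dye. Compound added with 180 s kinetic read for agonism, then EC20 dopamine and a further 180 s read for potentiation.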
D2 ag-1 – human D2 receptor agonism in beta-arrestin assay; P14416; DiscoveRx PathHunter D2 beta-arrestin, luminescence, 90 min; 100% = 57 uM dopamine signal; activation, % (no concentration beside the values); hit rate 0.084% among 360,000; in the data active means activation above about 40%; inconclusive means between about 15% and that limit
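DiscoveRx PathHunter D2 beta-arrestin cells (2,100/well) attached overnight, then compound-stimulated 90 min at 37 C in HBSS/10 mM HEPES/0.1% Tween-20 buffer; beta-galactosidase complementation read by luminescence after 1 h at ambient temperature. Dopamine 57 uM final (EC100) as control.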
D2 PAM-2 – positive allosteric modulators of human D2 dopamine receptor; hit rate 0.23% among 360,000; DiscoveRx D2 beta-arrestin cells, luminescence, 90 min; 100% = 57 uM dopamine signal; P14416; AID 624464; potentiation, % (test concentration not listed); in the data active means potentiation above about 50%; inconclusive means mostly about 30% to 49%
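PathHunter D2 cells, attached overnight at 37 deg C, received compound in DMSO plus dopamine at EC20 (50 nM final) for 90 min at 37 deg C. Beta-arrestin recruitment was read as luminescence after 1 h with detection reagent at ambient temperature.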
D2 ag-2 – activates the human D2 dopamine receptor | P14416 | HEK293 T-REx D2 cells, calcium flux agonist mode | activation, % at 2 µM | hit rate 0.53% among 340,000;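 active means activation over 3 SD above normal in the single-dose calcium agonist read, cut at about 30% in these data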; further: 0% is about no effect
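Agonism scored from kinetic calcium signal (1 read/sec, 180 s) following compound pin transfer, after a 10 s baseline. Cells: HEK293 Trex line expressing inducible D2 receptor coupled to calcium, dye-loaded after overnight culture at 30 C.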
Numbers without * were called inactive; ? = inconclusive; · = no result shown. Sampled rows, rich in hits. Any-hit rate of the full collection: about 2.4%.

SMILES | D2 antagonist | D2 PAM-1 | D2 ag-1 | D2 PAM-2 | D2 ag-2
COC(=O)c1[nH]c2cccc(OC)c2c1NC(=O)CCN1CCN(c2cccc(Cl)c2)CC1 | 38* | -22 | · | · | 0
COc1ccc(/C=C/C(=O)c2ccc(Cl)s2)cc1O | 37* | -3 | -5 | 2 | 1
O=S(=O)(c1ccc(OCC(O)CN2CCCC2)cc1)N1CCOCC1 (stereo not given) | 2 | 3 | 1 | -6 | 0
Cc1ccc(CSc2nc3ccncc3n2Cc2nc(-c3ccccc3C)oc2C)cc1 | · | -3 | · | · | 0
O=c1[nH]c(/C=C/c2ccc([N+](=O)[O-])cc2)c([N+](=O)[O-])c(=O)[nH]1 | 3 | -2 | ? | 52* | 0
COc1ccc(NC(=O)c2cc3c(=O)n4ccccc4nc3n2C)cc1OC | -8 | 35* | 4 | 2 | 0
Cc1[nH]c2ccccc2c1C(=O)CN1CCN(C/C=C/c2ccccc2)CC1 | 80* | -30 | -6 | -44 | 0
CCOC(=O)N1CCC(NC(=O)C(Cc2ccccc2)NC(=O)c2ccco2)CC1 (stereo not given) | -6 | · | -1 | -20 | 1
Cc1ccc(CNC(=O)c2c(-c3ccccc3Cl)noc2C)o1 | · | -9 | · | · | -1
COc1ccccc1-c1ccc(/C=C2/C=C(CC(C)C)OC2=O)o1 | 33* | 8 | -4 | -9 | 3
Cc1nn(-c2nc(-c3ccc(F)cc3)cc(C(F)(F)F)n2)c(C)c1Br | · | 12 | · | · | 1
COc1cc(/C=N/NC(=O)CCN2CCCCC2)ccc1O | -4 | -5 | 3 | -10 | 1
Cc1cc(C)c(-c2csc(NC(=O)C3=COCCO3)n2)cc1C | 32* | 3 | -1 | -18 | -1
CC1=C(C(=O)NCc2ccc(Cl)cc2)C2(CCCCC2)OC1=O | · | -10 | · | · | 0
CCN(CC)C(=O)/C(=C\c1ccncc1)NC(=O)c1ccccc1 | 0 | -6 | -2 | -5 | 2
O=C(CSCc1ccc(Cl)cc1Cl)Nc1ccc(O)cc1C(=O)O | 21 | 3 | 12 | 59* | 3
Cc1ccc(/C=C/C(=O)c2cc(Br)ccc2OC(=O)c2ccco2)cc1 | 35* | -6 | -3 | -2 | 1
CCN(CC)CCNC(=O)c1ccc(Sc2ccc(C)cc2)c(NC(C)=O)c1 | 54* | -31 | -7 | -12 | -1
CCN1CCN(CC(O)COCc2ccccc2)CC1 (stereo not given) | -5 | 2 | -2 | -7 | 1
COc1ccc(Cc2nnc(NC(=O)c3ccc(OC)c(OC)c3)s2)cc1OC | -3 | 25 | -4 | -5 | 0
Cc1ccc(Cl)cc1N1CCN(C(=O)c2ccc3c(Cl)c4c(nc3c2)CCCC4)CC1 | · | 0 | · | · | 1
O=C(CSc1nc(C2CCCCC2)nc2ccccc12)NCc1ccco1 | 67* | -10 | -3 | -2 | -1
Cc1ccc(-c2c[n+](Cc3ccc(Cl)c(Cl)c3)c3n2CCC3)cc1 | 30* | -28 | -3 | -40 | 1
CCOc1ccccc1NC(=O)CSc1nnc(CC)c(CC)n1 | · | -10 | · | · | -1
Cc1onc(-c2ccccc2Cl)c1C(=O)O/N=C(\N)c1ccccc1 | 5 | -1 | 43* | ? | -2
SMILES | D2 antagonist | D2 PAM-1 | D2 ag-1 | D2 PAM-2 | D2 ag-2
COc1ccc(NC(=S)N2CCN(c3ccccn3)CC2)cc1 | -11 | -13 | -2 | -2 | 14
COc1cc(OC)cc(C(=O)OCC(=O)N2CCCC2)c1 | 12 | -12 | -3 | 3 | -5
Cc1ccc(C(=O)NC(=S)Nc2ccc(Oc3ccc(Cl)cc3)cc2)cc1 | 0 | 37* | -3 | -4 | 0
CC(=O)c1ccc(N2CCN(C(=O)C3CCN(S(=O)(=O)c4c(C)noc4/C=C/c4ccccc4F)CC3)CC2)cc1 | · | -5 | · | · | ·
Cc1cc(C)cc(NC(=O)CN2CCN(c3ncccn3)CC2)c1 | -2 | 5 | 7 | -4 | -1
COc1ccccc1Cn1c(C2CC(=O)N(c3ccccc3OC)C2)nc2ccccc21 (stereo not given) | · | -1 | · | · | 6
O=C(C1=C(Nc2ccccc2)c2ccccc2S(=O)(=O)N1)c1ccccc1 | 40* | 3 | -4 | -19 | 0
CS(=O)(=O)N(Cc1ccccc1)c1ccc(C(=O)NCC2CCCO2)cc1 (stereo not given) | 33* | 5 | -3 | -5 | -1
COc1ccc(Cc2nc(-c3ccc(Br)cc3)no2)cc1 | 31* | -10 | -1 | 18 | 0
O=C(NCC(c1cccs1)S(=O)(=O)c1cccs1)c1c(F)cccc1F (stereo not given) | · | 8 | · | · | 1
Cc1cc(C)nc(N2CCCC(C(=O)Nc3nnc(C(C)(C)C)s3)C2)n1 (stereo not given) | 48* | 3 | 2 | -11 | -2
CC(=O)c1cccc(NC(=O)c2sc(-n3nc(C)c(Cc4ccc5c(c4)OCO5)c3C)nc2C)c1 | · | 16 | · | · | -2
CCC(=O)N1CCCc2cc(S(=O)(=O)N3CCC(C(=O)NC4CCC(C)CC4)CC3)ccc21 (stereo not given) | · | 8 | · | · | 1
NC(=NCc1ccccc1)c1cccc([N+](=O)[O-])c1 | -11 | 1 | 4 | -6 | -1
Oc1ccc2ccccc2c1C=Nc1cc(C(F)(F)F)ccc1N1CCCC1 | 6 | 11 | 7 | 55* | 0
COC(=O)C1=C(C(=O)OC)[C@@H]2N(C)c3ccc(OC)cc3[C@@]23C[C@@H](C(=O)OC)N(S(=O)(=O)c2ccc([N+](=O)[O-])cc2)C3=N1 | 5 | -7 | ? | 3 | 1
Cc1cccc(C(=O)O/N=C(/c2ccccc2)c2ccncc2)c1 | 0 | 12 | ? | 63* | -2
Cc1cc(C)c(S(=O)(=O)N2CCN(C(=O)C(C)Cn3nc(C)nc3C)CC2)c(C)c1 (stereo not given) | 35* | 12 | 3 | -9 | 1
CN1/C(=C\C(=O)Nc2ccc(Cl)cc2)C(C)(C)c2ccccc21 | 1 | 6 | 4 | -1 | 0
COc1ccccc1N1CCN(CCCNC(=O)C2CCCN(c3ncnc4c3nc3n4CCCCC3)C2)CC1 (stereo not given) | 76* | 5 | -5 | -17 | 0
COCc1cc(=O)n2[nH]c(SC)nc2n1 | 5 | 36* | 0 | -3 | 0
COc1cc(CNc2ccc(O)cc2)cc(Br)c1OCc1ccccc1F | 2 | 6 | ? | 77* | -2
COc1ccc(Cl)cc1NC(=O)c1cc(S(=O)(=O)N2CCCC2)cn1C | -8 | 7 | 2 | -4 | 0
Cc1c(Br)c([N+](=O)[O-])nn1CC(=O)NC1CCCCCC1 | 41* | 1 | -2 | -6 | -2
COc1cc(C(=S)N2CCOCC2)ccc1OC(=O)c1ccc([N+](=O)[O-])cc1[N+](=O)[O-] | 5 | -2 | 59* | 61* | 0
COc1cc2c(C)nc(C)c(C#N)c2cc1OC | 4 | 39* | 1 | -3 | 1
Cc1csc2nc(COC(=O)c3cccc(NC(=O)COc4ccccc4Cl)c3)cc(=O)n12 | · | -1 | · | · | 1
O=C(COC(=O)Cn1nc(-c2ccccc2)oc1=O)Nc1ccc(F)cc1 | 3 | 4 | 7 | 65* | -1
CC1CCCC(C)N1C(=O)CN1C(=O)C(C)(C)Oc2ccc(C(=O)NC3CCCC3)cc21 (stereo not given) | 33* | -7 | -2 | -5 | -1
COc1ccccc1OC(=O)C1CC(=O)N(c2ccc(Cl)cc2)C1 (stereo not given) | 0 | 34* | 1 | 10 | -2
